Laboratory results as given in PubChem BioAssay (NCI).
The panel holds about 83,000 compounds, 20% with a hit somewhere; the sample as a whole holds those more often.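 Cell lines were cultured in 96-well plates, exposed to a single compound concentration, and assessed for percent growth 48 hours later.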 Unmarked numbers belong to inactive results. The source made the active and inactive calls. The calls were made as follows: active = growth percent below 10; inactive = the rest.

Assays:
Assay in all cases: NCI-60 one-dose screen, 48 h (100 = growth as untreated, 0 = no growth, -100 = all killed)
Conditions in all cases: 10 µM unless noted
[1] = tested on: SR leukemia
[2] = tested on: RPMI-8226 leukemia
[3] = tested on: OVCAR-8 ovarian
[4] = tested on: OVCAR-5 ovarian
[5] = tested on: OVCAR-4 ovarian
[6] = tested on: SK-OV-3 ovarian
[7] = tested on: IGROV1 ovarian
[8] = tested on: OVCAR-3 ovarian
[9] = tested on: HS 578T breast
[10] = tested on: NCI/ADR-RES ovarian

Compound | growth [1] | growth [2] | growth [3] [%] | growth [4] [%] | growth [5] [%] | growth [6] | growth [7] | growth [8] | growth [9] [%] | growth [10]
Cc1c(Cl)cccc1S(=O)(=O)Nc1ccc2c(c1)C(=O)N(C1CCC(=O)NC1=O)C2=O (stereo not given) | 97.1% | 84.5% | 47.8 | 97.3 | 69.1 | 106% | 64.1% | 105% | 67.3 | 73.3%
COc1cc(Nc2c(C#N)cnn3cc(-c4cnn(CC(C)(C)O)c4)cc23)ccc1Cl | 24.3% | 40.2% | 46.9 | 43.8 | 42.6 | 4.19% (active) | 4.87% (active) | 57.6% | 61.9 | 46.5%
CCCn1cnc2c(c1=N)C(c1ccc(F)cc1)c1sc3c(C)cccc3c1O2 (stereo not given) | 8.4% (active) | -13.5% (active) | 40.2 | 42.4 | 35.8 | 41.1% | 25.2% | -12.6% (active) | 13.7 | -11.8% (active)
COc1ccc(/C=N/NC(=O)c2cn(C3CC3)c3c(OC)c(N4CC5CCCNC5C4)c(F)cc3c2=O)cc1 (stereo not given) | -3.21% (active) | 64.2% | 94.8 | 97.5 | 87.9 | 102% | 75.3% | 83.1% | 99.1 | 91%
O=C(NNc1nc2cc(F)ccc2n2c(CO)ccc12)c1cnccn1 | 5.16% (active) | 21% | 10.9 | 36.4 | 20.5 | 9.3% (active) | 14.9% | 33.4% | 68.3 | 3.02% (active)
CCOC(=O)c1c(Nc2ccccc2)nn2c(-c3ccc(OC)cc3)ccnc12 | 76.7% | 75.1% | 94.3 | 90.9 | 98.7 | 101% | 101% | – | 79.7 | 88.1%
Cn1cc(-c2cc(N)n3nc(-c4cn(C)c5ccccc45)cc3n2)c2ccccc21 | -9.33% (active) | 18.7% | 85.4 | 114 | 95 | 137% | 104% | 101% | – | 91.3%
O=C(c1ccc(Cl)cc1)C1[C@H](c2ccc(Cl)cc2)[C@@H](c2ccccc2)NC12C(=O)Nc1ccccc12 (stereo not given in full) | 3.54% (active) | 40.1% | 64 | 71 | 59.7 | 102% | 44.9% | 47.7% | – | 52.2%
CCC(CC)N1C(=O)/C(=c2\sc3n(c2=O)NC2C(N=3)N(CC)C(=O)N2CC)c2ccccc21 (stereo not given) | 54.5% | 64.7% | 81.6 | 57.3 | 63.6 | 95.7% | 44.7% | 31.5% | – | 26.3%
O=C(CCn1cc[n+](CC(=O)c2ccc(-c3ccccc3)cc2)c1)Nc1cccc2cccnc12 | 79.8% | 34% | 82.4 | 91.7 | 24.6 | 74.6% | 36.4% | 51.9% | – | 99.7%
Cc1ccc(CSc2nc(-c3ccc(Cl)cc3)c(C#N)c(N3CCOCC3)n2)cc1 | 85.6% | 82.2% | 97.2 | 100 | 89.8 | 98.2% | 106% | – | 107 | 94.8%
CC(C)(C)c1ccc(C(=O)Nc2sc3c(c2C(N)=O)CC/C(=N\O)C3)cc1 | 6.35% (active) | -16.7% (active) | 15.8 | 26.6 | 10 | 35.1% | 27.6% | – | 38.7 | 11.7%
CCn1c(SCC(=O)Nc2cccc(C(=O)/C=C/c3ccc(Br)cc3)c2)nc2ccccc2c1=O | 74.3% | 5.53% (active) | 96.4 | 95.8 | 93 | 106% | 86.8% | 90.7% | – | 89.6%
CC(=O)N(C)C1CCc2c(sc(NC(=O)c3ccc(C(C)(C)C)cc3)c2C(N)=O)C1 (stereo not given) | 9.43% (active) | 81.2% | 73.8 | 78.9 | 41.7 | 108% | 100% | – | 38.9 | 79.6%
Cc1ccc(-c2nnc(SCc3ccc(O)c4ncccc34)o2)cc1 | 32.8% | 12.8% | 12.2 | 58.2 | 15.8 | 14.1% | 13.7% | 28.4% | – | 10.7%
